The sequences below were run on VDR:RXRa (NR concentration 270 nM, RXRa partner concentration 90 nM) (assay: PBM binding z-score (relative to random genomic background probes); higher = stronger binding; sequences stand for … in GC…GCGATTGACAGCGTAGAATGAAGG).
Method: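 Protein-binding microarray (Agilent 4x180K custom design, double-stranded 60-nt probes: 5' GC cap, 34-nt variable region, 24-nt constant primer region; full probe sequence given). Purified or IVT nuclear receptor:RXRα heterodimers (3:1 NR:RXRα, mostly 270:90 nM) or homodimers were incubated for 1 h in PBS with 2% milk and no ligand, then detected with Alexa488 antibodies. Fluorescence from o1-orientation probes (~5 replicates averaged) was converted to z-scores against 500 random hg19 background probes. Variable regions are seed direct-repeat (DR0–DR5) sites, all their single-nucleotide variants and half-site ablations.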
For TCATATAGGTAATACAGGTGATAGTCGGCATCTA, the PBM binding z-score was 1.04. In the case of CCTTACGAGTCACTCCAGGTTATAGCATCGGAGT, the PBM binding z-score is reported as 1.24. With AGAATGAGGTTATACGTAGATCATGGAAGAAAGT the PBM binding z-score was 1.72. Sequence CGTCCAAGATCAAGGTCAGTGAAAGAGACTCGAA has a PBM binding z-score of 1.62. With ATCTCTAGGTTAAGTTCAGTGAAAGATCGATAGA the PBM binding z-score was 2.37. Work on ACTATTAGTTGACTTAGGGCAACCAATACGACGC yielded a PBM binding z-score of 0.354. For TAGCCTAGGTCAGATCTGGCCAGTATACGCTATA, the PBM binding z-score was 0.166. In the case of CAAACTAGGTCACAGAGATCAAAGTCCGTGCGTA, the PBM binding z-score is reported as 4.39. Work on AGTCAAAATTCAGGACGAGGTAACGTAAAGCACG yielded a PBM binding z-score of -0.107. Work on AGTCAAAGTTCAGGAAGAGGTAACGTAAAGCACG yielded a PBM binding z-score of 2.96. In the case of TGAATGAGGTTAAAGATCAGGAAACGTGGCGTCG, the PBM binding z-score is reported as 1.95. CCTCGGAGGACAACAGGAGGTCAGAGGTGCCAGA was tested, and the PBM binding z-score was 2.28. For AGTCAAAGTTCACTGGGTAACGTAAGATTCAGCT, the PBM binding z-score was 4.34. CTTCCAAGGTCAGCAGGTCAGTGAAAGCGACGTG gave a PBM binding z-score of 4.03. Sequence GTACCAAGGTGAATATGTCGTTGATGAGTAGGCG has a PBM binding z-score of -0.0532. With ATCTCTGGGTAACAAGTTCAGTGAAAGAGAGGAC the PBM binding z-score was 2.8. AGAACCAGGGCAATGAGTTGATAGCACGGGTGGC was tested, and the PBM binding z-score was 3.6. In the case of TCTGCTAGGTCAACGATGGTCAGGTAATCTGCTA, the PBM binding z-score is reported as 1.78. CGTCCATGGTCAGCAGGTCAGTGAAAGCGACGTG gave a PBM binding z-score of 0.0484. With CGTCCAAGGTCAATGCTACGTCAGTGAAAGCATT the PBM binding z-score was 3.53. Sequence TCTTGTAGATCAAGAGGAGGTTAAGAAAGATCGA has a PBM binding z-score of 0.632. With CATAGTTGGTCAGGAGGTCACACACCGGATATGA the PBM binding z-score was 3.94. Sequence CGTCAAAGTTCAAGGTAACTTAACAGAAAGCAGC has a PBM binding z-score of 3.73. GGAACGATGGCAAAGTTGATAGCATCTGTCGACG was tested, and the PBM binding z-score was -0.351. Work on CGAACGAGGGCATGAGTTGATAGCAAATGCCGAT yielded a PBM binding z-score of 1.43. For TGTCAAAGTTCAATGGTAACGTAAGTATCCACAC, the PBM binding z-score was 3.81. Work on ACAGACAGGTGATGAAGGTAACTCACGCTATCAT yielded a PBM binding z-score of 0.327. In the case of CCAGACAGGCGAGAAGGTAACTCAGCCTCGATTA, the PBM binding z-score is reported as -0.665. CGATCTAGGTCAGAACAGGACAGTGAAGGATGAT was tested, and the PBM binding z-score was 0.316. In the case of CTTTACGGGTCACGAGGTTATAGCACGACGAGCG, the PBM binding z-score is reported as 5.31. TCTCGGAGGACTCGAAGGTCAGAGCTTTCCAGAG was tested, and the PBM binding z-score was 0.759. In the case of TGTCAAGGTTCAAAGGTAACGTAAGTATCCACAC, the PBM binding z-score is reported as 4.59. In the case of ACTTACGTGTCAACGAGGTTATAGCACGCGTATA, the PBM binding z-score is reported as 5.46. GGAACGAGGCCAAGTTGATAGCAGAGTTTGATGG was tested, and the PBM binding z-score was -0.548. Sequence ATCGAAAGGTCGTGAGGTGAGTATCCAGAAAGGC has a PBM binding z-score of 3.39. Work on TCATATAGGTAAAGGTGCAAGTCGAACGATATGA yielded a PBM binding z-score of 0.567. In the case of GCTATAAGTTGAAAGGGCAACCGAATGATTCTCG, the PBM binding z-score is reported as 0.931. TCTTGTAGATCAATAGATGTTAAGAAAGTGCGCT gave a PBM binding z-score of 0.468. Sequence CCTAGTTGGACAGGAGGTCACACACCGGATATGA has a PBM binding z-score of 3.69. With CCTATTAGTTGTCCATAAGGGCAACCGAAGCTCG the PBM binding z-score was 0.958.

Reference: the supplement of paper PMC6555819
